High-throughput results: PubChem BioAssay, several laboratories
The list is not random: actives were taken first. Their share in the collection is about 4.4%.
TIM10 inh – inhibits growth of TIM10 yeast strain. S. cerevisiae TIM10 strain growth, BacTiter-Glo luminescence, 24 h. inhibition, % at 10 µM. 1.4% of 330,000 active;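 active = inhibition of 40% or more at the single tested concentration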;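 also: wild-type TIM10 isogenic control strain grown at permissive 25 °C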
tim23-1 inh – inhibits growth of tim23-1 mutant yeast; S. cerevisiae tim23-1 growth, BacTiter-Glo luminescence, 24 h; inhibition, % at 20 µM; 1.3% of 330,000 active; AID 463212;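 active = growth inhibition of the mutant yeast at or above 50%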;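 also: temperature-sensitive mutant grown at 25 °C; plate controls were DMSO-treated mutant yeast for no effect and medium wells lacking yeast for full effect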
SKKanGAS inh – SKKanGAS growth inhibition | S. pyogenes SKKanGAS, kanamycin growth, BacTiter-Glo, 6 h | inhibition, % at 7.5 µM | 1.3% of 300,000 active | AID 1662;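 active = mean replicate score, as percent of positive control median, at least 50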;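 also: strain carries kanamycin resistance gene driven by streptokinase promoter and grows in 40 µg/ml kanamycin; loss of luminescence reflects streptokinase promoter inhibition or plain growth inhibition; 0% = median of DMSO wells and 100% = positive control at its reference dose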
tim10-1 inh – inhibits growth of tim10-1 mutant yeast. S. cerevisiae tim10-1 ts strain growth, BacTiter-Glo, 24 h. inhibition, % at 20 µM. 2.2% of 330,000 active. AID 463190;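 active = inhibition of at least 40%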;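 also: mutant grown at 25 °C; 0% = DMSO wells with yeast and 100% = wells holding no yeast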
PfHsp90 yeast 2 – growth inhibition of yeast expressing Plasmodium Hsp90; 0.32% of 310,000 active; inhibition, % at 9.4 µM; S. cerevisiae expressing PfHsp90, BacTiter-Glo ATP, 48 h; yeast lacking PDR1 and PDR3 efflux regulators;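 active = every replicate shows inhibition above about 80%, whatever the replicate mean, limit read from the data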;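 also: 0% = DMSO neutral controls and 100% = 20 µM radicicol positive controls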
tim10-1 confirm – confirmation of tim10-1 mutant yeast growth inhibitors; inhibition, % at 20 µM; 56% of 7,400 active; AID 463213; shares compounds with tim10-1 inh; S. cerevisiae tim10-1 ts strain growth, BacTiter-Glo, 24 h;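 active = inhibition of yeast growth at or above a set limit in either of two repeat tests at 20 µM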;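 also: tim10-1 mutant grown at permissive 25 °C to find synthetic lethal compounds; 0% = DMSO yeast wells and 100% = medium wells without yeast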
tim10 confirm – TIM10 yeast growth inhibition, confirmed; shares compounds with TIM10 inh; S. cerevisiae tim10 strain growth, BacTiter-Glo luminescence, 24 h; inhibition, % at 10 µM; 63% of 4,600 active; AID 463215;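 active = inhibition of yeast growth at or above a set limit in either of two replicates at 10 µM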;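 also: this counterscreen used the strain with wild-type TIM10; 0% = yeast with DMSO and 100% = medium wells lacking yeast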
Active calls of the source: *; u = inconclusive; x = not tested or not shown.

SMILES	TIM10 inh	tim23-1 inh	SKKanGAS inh	tim10-1 inh	PfHsp90 yeast 2	tim10-1 confirm	tim10 confirm
Cc1cc(C)n(S(=O)(=O)c2ccc(Cl)cc2)n1	-5	11	0	6	-28	x	x
COc1ccc(C(=O)/C=C/c2ccc(OC3CSC3)cc2)cc1OC	42*	30	-3	42*	10	28	10
COc1ccc(CNc2ncnc3cc(Cl)ccc23)cc1OC	x	x	6	x	8	x	x
C[C@H]1CC[C@H]2C(=O)N3[C@H](c4ccccc4Br)[C@@H](C)CC[C@H]3C(=O)N2[C@@H]1c1ccccc1Br	44*	47	11	41*	x	33*	41*
c1ccc2c(c1)OCCOCCOCCOCCOc1ccccc1OCCOCCOCCO2	12	29	-6	22	1	x	x
O=C(C#Cc1ccccc1)Nc1ccc(F)cc1	15	29	-2	9	-25	x	x
Oc1ccc(Cl)cc1-c1cc(-c2cccc(Br)c2)n[nH]1	53*	49	54*	48*	-35	37*	49*
O=C(Nc1nc2nc(-c3ccccc3)cc(-c3ccccc3)n2n1)c1ccco1	60*	39	20	43*	12	27	14
COc1ccc(S(=O)(=O)n2nc(OC(=O)c3cccs3)cc2N)cc1	44*	40	6	45*	16	31*	52*
CCN1CCc2nc3sc(C(=O)N4CCc5ccccc5C4)c(N)c3cc2C1	-29	0	8	-16	3	x	x
C=CCn1c(SCC(=O)Nc2ccc(F)cc2)nnc1-c1cnccn1	-11	0	-3	-9	-45	x	x
CCOc1ccc(NC(=S)Nc2ccc(OCc3ccccc3)cc2)cc1	5	3	3	10	12	x	x
O=C(c1ccccc1Br)N(Cc1ccccc1)c1ccccc1	-11	23	-1	-2	17	x	x
COc1ccc(Cc2ccccc2C(=O)O)cc1	x	x	x	x	-23	x	x
O=[N+]([O-])c1ccc(-c2nc(-c3cccs3)c(-c3cccs3)[nH]2)cc1	69*	15	u	65*	-6	52*	61*
N/C(Cc1ccc(Cl)cc1)=N\OC(=O)c1ccc2ccccc2c1	75*	50	-4	64*	5	60*	3
O=c1[nH][nH]c(-c2ccccc2)c1C=Nc1ccc(OC(F)(F)F)cc1	41*	47	-4	42*	x	37*	37*
COc1ccccc1CC(=O)O/N=C(\N)Cc1cccc2ccccc12	56*	8	12	67*	x	53*	62*
CCOc1cc(/C=N/NC(=O)c2cc(-c3cccnc3)nc3ccccc23)ccc1O	44*	39	2	45*	-13	38*	28
COc1ccc(NC(=O)CCCNC(=O)c2ccc(Cl)cc2)cc1S(=O)(=O)N1CCCCC1	x	x	x	x	13	x	x
COC(=O)C(=C/C(C)=C/c1cccs1)C(=O)OC	43*	38	0	44*	6	28	43*
O=C(NN1C(=O)/C(=C\c2cccnc2)SC1=S)C(c1ccccc1)c1ccccc1	40*	35	1	46*	-1	39*	-20
CCc1ccc(NC2=CC(=O)CC(C)(C)C2)cc1	-13	20	7	27	-13	x	x
CC1CN(C(=O)COC(=O)Cc2ccc(Cl)cc2)CC(C)O1 (stereo not drawn)	-4	-6	x	23	-10	x	x
CC(C)(C)OC(=O)NCC12C=CC(O1)C1C(=O)N(Cc3ccccc3)C(=O)C12 (stereo not drawn)	3	10	2	12	50	x	x
COc1ccccc1NS(=O)(=O)c1ccc2oc(=O)ccc2c1	47*	30	0	43*	-43	21	44*
O=S(=O)(c1ccc2c(c1)CCCN2)N1CCCC1	22	20	x	18	3	x	x
